# Source: PubChem BioAssay (NCATS)
# Active and inactive are the calls of the source. The rule behind the calls is not given here.
# Test system: HIV-1 nucleocapsid protein NCp7 (binding to TG oligonucleotide)
# Test: HIV Nucleocapsid (AID 346);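 note: potency is for inhibitors that block NC binding and lower polarization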
# Settings: HIV-1 NC / fluorescein-TGTGTGTG probe, fluorescence polarization
# In short: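 10 nM TG4xF probe with 100 nM nucleocapsid protein in high-salt Hepes pH 7.5 (250mM NaCl) containing 1uM ZnCl2 and reducing agents. Compound inhibition of binding was read as fluorescein polarization after 1 hr at room temperature.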
# Potency is the fitted concentration of half-maximal effect.
row,SMILES,Potency
1,COCCn1c(=O)c(-c2ccccc2)nc2cnc(Oc3ccccc3)nc21,> 20 µM (inactive)
2,c1ccc(C(c2ccccc2)N2CCC3(CCNCC3)CC2)cc1,> 20 µM (inactive)
3,COCCn1c(=O)c(-c2cccc(C#N)c2)nc2cnc(Oc3cccc(Cl)c3)nc21,> 20 µM (inactive)
4,COc1ccc(-c2nc3cnc(N4CCOCC4)nc3n(C3CC3)c2=O)cc1,> 20 µM (inactive)
5,Cc1cnc(CNc2ccnc(-c3ccccc3Cl)n2)cn1,> 20 µM (inactive)
6,CCNc1ncc2nc(C)c(=O)n(-c3ccc(OC)cc3)c2n1,> 20 µM (inactive)
7,COc1cccc(-c2ccc3ncnc(NCc4ccc(OC)cc4OC)c3c2)c1,> 20 µM (inactive)
8,O=C(c1cnccn1)N1CCC2(CC1)CN(C(c1ccccc1)c1ccccc1)C2,> 20 µM (inactive)
9,COc1ccc(NC(=O)N2CCCC3(CCN(C(=O)c4cc(C(F)(F)F)cc(C(F)(F)F)c4)CC3)C2)cc1,> 20 µM (inactive)
10,CC(=O)N1CCC2(CCCN(C(c3ccccc3)c3ccccc3)C2)CC1,> 20 µM (inactive)
11,COc1ccccc1CN1CCCC2(CCN(C(C)=O)CC2)C1,> 20 µM (inactive)
12,COCCn1c(=O)c(C)nc2cnc(Oc3cccc(Cl)c3)nc21,> 4 µM (inactive)
13,COc1ccc2[nH]cc(CCNc3ncncc3-c3ccccc3C(F)(F)F)c2c1,> 20 µM (inactive)
14,FC(F)(F)c1ccccc1-c1nc(N2CCNCC2)c2ccccc2n1,> 20 µM (inactive)
15,COc1ncc2nc(C)c(=O)n(C)c2n1,> 20 µM (inactive)
16,Cn1cccc1C(=O)N1CCC2(CCN(Cc3ccc(C#N)cc3)CC2)CC1,> 20 µM (inactive)
17,NC(=O)c1ccccc1-c1nc(-n2ccnc2)c2ccccc2n1,> 20 µM (inactive)
18,Cc1noc(C)c1C(=O)N1CCC2(CCCN(C(=O)Nc3cccc(C#N)c3)C2)CC1,> 20 µM (inactive)
19,N#Cc1cccc(NC(=O)N2CCCC3(CCN(C(=O)c4ccco4)CC3)C2)c1,> 4 µM (inactive)
20,Cc1noc(C)c1-c1cncnc1NCCN1CCOCC1,> 20 µM (inactive)

row,SMILES,Potency
1,COc1ccc(-c2nc3cnc(N4CCNCC4)nc3n(Cc3ccc(F)cc3)c2=O)cc1,> 20 µM (inactive)
2,COc1ccc(C(=O)N2CCC3(CCCN(CC(C)C)C3)CC2)cc1,> 20 µM (inactive)
3,COc1ccc(CNc2nc(-c3ccoc3)nc3ccccc23)c(OC)c1,> 20 µM (inactive)
4,O=C(c1csnn1)N1CCC[C@@]2(CCN(c3cccc(-c4ccccc4)c3)C2)C1,> 20 µM (inactive)
5,CN1CCCC2(CCN(C(=O)c3cccc(F)c3)CC2)C1,> 20 µM (inactive)
6,Cc1noc(C)c1C(=O)N1CCC2(CC1)CN(c1ccccn1)C2,> 20 µM (inactive)
7,N#CCCn1c(=O)c(-c2ccccc2)nc2cnc(N3CCNCC3)nc21,> 20 µM (inactive)
8,N#Cc1cccc(NC(=O)N2CC3(CCN(C(=O)c4cnccn4)CC3)C2)c1,> 20 µM (inactive)
9,c1ccc2c(NCCN3CCOCC3)nc(-c3ccoc3)nc2c1,> 20 µM (inactive)
10,CN(C)c1ncc2nc(-c3cccs3)c(=O)n(Cc3cccs3)c2n1,> 4 µM (inactive)
11,Cc1noc(C)c1-c1cc(NCc2cccnc2)ncn1,> 20 µM (inactive)
12,Cc1noc(C)c1C(=O)N1CCC[C@@]2(CCN(c3ncccn3)C2)C1,> 20 µM (inactive)
13,O=C(c1cnccn1)N1CCC[C@@]2(CCN(c3ccccn3)C2)C1,> 20 µM (inactive)
14,Cc1cnc(CNc2nc(-c3cccnc3)nc3ccccc23)cn1,> 20 µM (inactive)
15,CCNc1ncc2ncc(=O)n(CCc3ccccc3)c2n1,> 20 µM (inactive)
16,Cn1c(=O)cnc2cnc(OCc3ccccc3)nc21,> 20 µM (inactive)
17,CCNc1ncc2ncc(=O)n(C[C@H]3CCCO3)c2n1,> 20 µM (inactive)
18,O=c1cnc2cnc(Oc3ccccc3)nc2n1C1CC1,> 20 µM (inactive)
19,O=C(c1cnccn1)N1CCC[C@@]2(CCN(Cc3ccncc3)C2)C1,> 20 µM (inactive)
20,COc1ccc(-n2c(=O)c(-c3ccccc3)nc3cnc(N4CCNCC4)nc32)cc1,> 20 µM (inactive)
